In one assay the test system is MCC-26. The experiment in a line: qHTS assay to identify novel small-molecules to repurpose for Merkel cell carcinoma treatment (AID 1296009). Note: nearly all actives have a fitted effect of over 60% in size. The note with it: MCC and control cell lines, CellTiter-Glo viability, 72 h; series mostly up to 46 µM. The procedure, abridged:
(§1)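 qHTS format: cells treated with library compounds in DMSO across 8 (NPC) or 11 (MIPE) concentrations. Readout after 72 hr at 37 degree celsius was CellTiter-Glo luminescence.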
(In general: Quantitative high-throughput screening tests each substance at several concentrations.)

The test system of the next assay is MKL-1. The description is as above. The note with it: MCC and control cell lines, CellTiter-Glo viability, 72 h; series mostly up to 46 µM. The essentials: as §1
For orientation: In ATP-based viability assays light output follows the ATP content of the culture.

In another assay the test system is MKL-2. The assay is described as above. The note with it: MCC and control cell lines, CellTiter-Glo viability, 72 h; series mostly up to 46 µM. The procedure, abridged: as §1
For a further assay, the system named is NIH3T3. The assay is described as above. The note with it: MCC and control cell lines, CellTiter-Glo viability, 72 h; at 44.8 µM (top of the series) unless noted. The essentials: as §1
The test system of the next assay is UISO. Described as above. The note with it: MCC and control cell lines, CellTiter-Glo viability, 72 h; series mostly up to 46 µM. The procedure, abridged: as §1
The next assay relates to WaGa. The assay is described as above. The note with it: MCC and control cell lines, CellTiter-Glo viability, 72 h; series mostly up to 46 µM. The procedure, abridged: as §1
A further assay has as its system C33A. The experiment in a line: Primary qHTS to identify gynecologic anti-cancer compounds using libraries of approved drugs and bioactive compounds (AID 1345084). Note: nearly all actives have a fitted effect of over 55% in size. The note with it: Gynecologic cancer cell panel viability, ATPlite luminescence, 48 h; series mostly up to 57.5 µM. The essentials:
(§2)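 Five-point cytotoxicity, 48 h drug exposure at 37 C, 5% CO2, on cells seeded 16 h beforehand. ATP content read by ATPlite luminescence.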

Another assay has as its system CAOV3. The assay is described as above. The note with it: Gynecologic cancer cell panel viability, ATPlite luminescence, 48 h; series mostly up to 57.5 µM. The procedure, abridged:
as §2

The test system of the next assay is CASKI. Described as above. The note with it: Gynecologic cancer cell panel viability, ATPlite luminescence, 48 h; series mostly up to 57.5 µM. The procedure, abridged: as §2
For another assay, the system named is Es-2. The description is as above. The note with it: Gynecologic cancer cell panel viability, ATPlite luminescence, 48 h; series mostly up to 57.5 µM. The essentials:
as §2

The subject of another assay is Hek293T. The assay is described as above. The note with it: Gynecologic cancer cell panel viability, ATPlite luminescence, 48 h, control line for the selectivity index; series mostly up to 57.5 µM. The procedure, abridged:
as §2

The subject of another assay is JEG-3. The description is as above. The note with it: Gynecologic cancer cell panel viability, ATPlite luminescence, 48 h; series mostly up to 57.5 µM. The procedure, abridged: as §2
The test system of a further assay is OV90. The assay is described as above. The note with it: Gynecologic cancer cell panel viability, ATPlite luminescence, 48 h; series mostly up to 57.5 µM. The procedure, abridged: as §2
Another assay deals with PA-1. The assay is described as above. The note with it: Gynecologic cancer cell panel viability, ATPlite luminescence, 48 h; series mostly up to 57.5 µM. The procedure, abridged: as §2
For another assay, the system named is SKOV3. The assay is described as above. The note with it: Gynecologic cancer cell panel viability, ATPlite luminescence, 48 h; series mostly up to 57.5 µM. The procedure, abridged:
as §2

For another assay, the system named is Tov-21-G. The description is as above. The note with it: Gynecologic cancer cell panel viability, ATPlite luminescence, 48 h; series mostly up to 57.5 µM. The essentials: as §2
The subject of the next assay is Tov112D. The assay is described as above. The note with it: Gynecologic cancer cell panel viability, ATPlite luminescence, 48 h; series mostly up to 57.5 µM. The essentials: as §2
Assay [1] can be described thus: Drug repurposing screens with cells derived from glioblastoma tumor samples (AID 1345199). Note: nearly all actives have a fitted effect of over 40% in size. Note: potency is the fitted concentration of half-maximal effect. The note with it: GBM patient neurospheres viability, ATP luminescence, 48 h. The essentials: (§3)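 Four patient lines of CD133+ GBM neurospheres were screened at several concentrations; hits were retested in those lines plus three slower-growing GBM lines, using 48-hour treatment and ATP-based viability.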

For another assay, the system named is astro. The description is as above. The note with it: viability, ATP luminescence, 48 h; series mostly up to 45.9 µM. The essentials:
as §3

The subject of the next assay is HeLa. Briefly: Primary qHTS to identify gynecologic anti-cancer compounds using libraries of approved drugs and bioactive compounds (AID 1345084). Note: nearly all actives have a fitted effect of over 55% in size. The note with it: Gynecologic cancer cell panel viability, ATPlite luminescence, 48 h; series mostly up to 57.5 µM. The procedure, abridged:
as §2

Setting [2] is: at 45.9 µM (top of the series), tumour line B.
Setting [3] is: at 45.9 µM (top of the series), tumour line D.
[4] abbreviates: at 46 µM (top of the series), tumour line A.
Setting [5] is: at 46.1 µM (top of the series), tumour line C.

Molecules are shown by their SMILES. Records with an inconclusive call do not appear. Values without a mark were called inactive. Active and inactive are the calls of the source. Calls come from the whole dose curve; as a rule, active = well fitted curve in the direction sought with a large enough effect; inconclusive = small, poorly fitted or top-dose-only effect, or another doubt; inactive = no such curve, though single readings can be large; an effect the other way counts as inactive or inconclusive.

Six compounds from PubChem BioAssay (NCATS) can be followed below.
% is set by controls: 0 for no effect and ±100 for the full control effect.

Take `Cc1nnc(C(=O)NC(C)(C)c2nc(C(=O)NCc3ccc(F)cc3)c(O)c(=O)n2C)o1`: the Potency result in the assay with MCC-26, in the assay with MKL-1, in the assay with MKL-2, in the assay on UISO, with WaGa and in the assay on C33A was “inactive” in each case. Moreover, the Potency result in the assay with CAOV3, in the assay on CASKI, in the assay on Es-2, in the assay on Hek293T, with JEG-3 and with OV90 was “inactive” throughout. Besides, the Potency result with PA-1, with SKOV3, in the assay with Tov-21-G, with Tov112D and in the assay on astro was “inactive” in each case. Further, the compound was classed as inactive in the assay with NIH3T3. Also, the activity, negative = cell killing was 5.76% in [1] (setting [2]), -4.7% in assay [1] (setting [3]), -16.1% in [1] (setting [4]) and 13.1% in [1] (setting [5]).

For the compound `CCOc1cc(N)c(Cl)cc1C(=O)NCC1CN(Cc2ccc(F)cc2)CCO1` (stereo unspecified), the Potency result in the assay on MCC-26, in the assay on MKL-1, with MKL-2, in the assay on UISO, in the assay with WaGa and in the assay with C33A was “inactive” each time. In addition, the Potency result with CAOV3, with CASKI, with Es-2, in the assay on HeLa, in the assay with Hek293T and with JEG-3 was “inactive” each time. The Potency result with SKOV3, in the assay with Tov-21-G, with Tov112D and in the assay on astro was “inactive” in each case. The outcome with NIH3T3 was inactive. In addition, the results for the activity, negative = cell killing in assay [1] (setting [2]) and in assay [1] (setting [5]) were -18.6% and 4.16%, respectively. In addition, in [1] (tumour line A), the Potency is 11.2 µM (active).

With `CNNCc1ccc(C(=O)NC(C)C)cc1`, the Potency result in the assay with MCC-26, in the assay on MKL-1, in the assay on MKL-2, with UISO, with WaGa and in the assay on C33A was “inactive” each time. For the same compound, the Potency entry with CAOV3, in the assay on CASKI, in the assay with Es-2, with HeLa, in the assay on Hek293T and in the assay with JEG-3 was “inactive” throughout. Also, the Potency entry in the assay with OV90, with PA-1, in the assay on SKOV3, in the assay with Tov-21-G, in the assay on Tov112D and in the assay on astro was “inactive” throughout. Further, the call with NIH3T3 was inactive. For the same compound, the results for the activity, negative = cell killing in [1] (setting [2]), in [1] (setting [3]) and in [1] (setting [5]) were -4.85%, -17.7% and -14.6%, respectively.

For the compound `Nc1nc(N)c2nc(CNc3ccc(C(=O)NC(CCC(=O)O)C(=O)O)cc3)cnc2n1` (stereo unspecified), the Potency result in the assay on MCC-26, in the assay with MKL-1 and in the assay with MKL-2 was “inactive” in each case.

In the case of `CC1=CC(=O)c2ccccc2C1=O`, the Potency result in the assay with MCC-26, with MKL-1, with MKL-2, with UISO, in the assay with WaGa and in the assay on C33A was “inactive” throughout. Also, the Potency entry in the assay on CAOV3, in the assay on CASKI, in the assay on Es-2, with HeLa, in the assay on Hek293T and with JEG-3 was “inactive” throughout. For the same compound, the Potency result with OV90, in the assay with PA-1, in the assay with SKOV3, in the assay with Tov-21-G and in the assay with Tov112D was “inactive” throughout. In the assay on NIH3T3, the compound was called inactive. For the same compound, the activity, negative = cell killing in [1] (setting [5]) is -17.3%. The Potency in [1] (tumour line A) is 35.5 µM (active); in assay [1] (tumour line D) it was 22.4 µM (active).

As to `CNC1CCCN(c2c(F)cc3c(=O)c(C(=O)O)cn(C4CC4)c3c2OC)C1` (stereo unspecified), the Potency entry in the assay on MCC-26, in the assay on MKL-1, in the assay with MKL-2, in the assay on UISO, with WaGa and in the assay on C33A was “inactive” in each case. Also, the Potency entry in the assay with CAOV3, with CASKI, in the assay on Es-2, in the assay with HeLa, in the assay with Hek293T and in the assay with JEG-3 was “inactive” each time. Moreover, the Potency entry in the assay on OV90, with PA-1, with SKOV3, in the assay on Tov-21-G, in the assay with Tov112D and in the assay on astro was “inactive” each time. For the same compound, the outcome with NIH3T3 was inactive. Further, the activity, negative = cell killing in assay [1] (setting [2]) was 0.798%; in [1] (setting [3]), -8.95%; in assay [1] (setting [4]), -37.3%; in assay [1] (setting [5]), -5.21%.
